Rows were chosen to be rich in hits. Some 4.7% of all compounds tested hit in one or more screens of this group.
TRHR enhancer – qHTS for Small Molecule Agonists and Allosteric Enhancers of Human TRH Receptor: Primary Screen for Enhancers. enhancement, % at 2 µM. Thyrotropin-releasing hormone receptor (Homo sapiens), P34981. TRHR cells, fluo-8 calcium fluorescence, EC20 TRH enhancement. hit rate 0.66% among 360,000; in the data active = enhancement above about 30%
Target sequence (P34981 whole entry, looked up): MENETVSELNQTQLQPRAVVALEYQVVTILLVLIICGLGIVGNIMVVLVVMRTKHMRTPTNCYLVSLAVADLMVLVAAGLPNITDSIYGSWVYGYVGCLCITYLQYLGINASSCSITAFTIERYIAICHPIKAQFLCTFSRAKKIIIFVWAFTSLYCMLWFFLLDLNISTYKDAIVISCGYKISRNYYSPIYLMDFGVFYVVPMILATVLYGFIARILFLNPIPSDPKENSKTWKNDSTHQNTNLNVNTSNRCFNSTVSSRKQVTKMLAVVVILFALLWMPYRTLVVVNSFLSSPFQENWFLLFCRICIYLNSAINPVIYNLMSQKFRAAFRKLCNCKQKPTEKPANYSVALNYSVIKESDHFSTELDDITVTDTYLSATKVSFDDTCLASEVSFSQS
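Enhancer read-out: after compound pinning and an initial kinetic agonist-mode read, an EC20 of TRH (10 nM final) was injected and fluo-8 calcium signal (Ex 480/Em 530) followed at 1 s/cycle for 100 cycles in TRHR-expressing cells.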
D1 antagonist – Antagonist of Human D 1 Dopamine Receptor: qHTS | D(1A) dopamine receptor (Homo sapiens), P21728 | activity change, negative = inhibition, % at 10 µM | HEK293 TREx D1 cells, calcium flux, dopamine EC80; stronger effect = lower value | hit rate 3.2% among 360,000; in the data active = activity change below about -30%
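Using tetracycline-induced force-coupled D1 Hek293 cells and a calcium dye, signals were followed for 180 s after compound, then for 180 s after EC80 dopamine, to detect inhibitors.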
D1 potentiator – Potentiators of Human D1 Dopamine Receptor: qHTS | hit rate 0.036% among 360,000 | D(1A) dopamine receptor (Homo sapiens), P21728 | AID 504651, 2011 | potentiation, % at 10 µM | HEK293 TREx D1 cells, calcium flux, dopamine EC20 potentiation; in the data active = potentiation above about 30%
TRHR ag – qHTS for Small Molecule Agonists and Allosteric Enhancers of Human TRH Receptor: Primary Screen for Agonists. Thyrotropin-releasing hormone receptor (Homo sapiens), P34981. TRHR cells, calcium flux fluo-8, FDSS agonist mode. activation, % at 2 µM. hit rate 0.18% among 360,000
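TRHR-expressing cells loaded with fluo-8 calcium dye; 23 nL library compound pin-transferred, kinetic FDSS fluorescence (Ex 480/Em 530) recorded about 180 s for agonist-induced calcium release, before a 10 nM TRH EC20 addition for potentiator mode.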
D1 agonist – Allosteric Agonists of the Human D1 Dopamine Receptor: qHTS; HEK293 T-REx D1 cells, calcium flux, agonist mode; hit rate 1% among 360,000; activation, % at 2 µM; AID 504660, 2011; D(1A) dopamine receptor (Homo sapiens), P21728
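Tetracycline-induced HEK293 TREx D1 cells, force-coupled to calcium signalling, were dye-loaded with a no-wash calcium kit. Compound was pin-added after a 10 s baseline. Fluorescence was read kinetically at 1 cycle/s for 180 s, with calcium rises flagged as agonism.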
Each line names hits and unclear results; the compound was inactive in the other large screens; ! = not confirmed by another sample. Rule as the data show it, unless noted: active = activation above about 30%; inactive = the rest.

CCC(C)c1ccc(N(CC(=O)NC(C)(C)C)C(=O)CNC(=O)c2cccs2)cc1 (stereo not given)	none
N/C(=N\OC(=O)COc1ccc(Br)cc1)c1ccncc1	D1 antagonist -39.5
Cc1cc(C(=O)NCCc2ccc(S(N)(=O)=O)cc2)c(C)o1	D1 antagonist -31
CCOC(=O)c1c(NC(=O)CSc2cn(CCNC(=O)c3ccc(OC)cc3)c3ccccc23)sc2c1CCCC2	none
CCOc1ccc(-n2c(C)cc(/C=N/NC(=O)C(N)=O)c2C)cc1	none (no result: D1 antagonist)
Cc1cn(C)c(CC(=O)N2CCN(c3cccc(C(F)(F)F)c3)CC2)c1C(=O)O	none
Cc1cccc(Cn2nnc(C(=O)Nc3cc(C)ccc3C)c2N)c1	none
COc1cccc(CNC(=O)CCCn2nc(C)c3c(C)n(-c4ccc(C)cc4)nc3c2=O)c1OC	D1 antagonist -54!
COc1cc(/C=N/O)cc(Cl)c1OC	D1 agonist 88.7
O=C(CCCN1C(=O)/C(=C\c2cccs2)SC1=S)Nc1ccc(C(=O)O)cc1	none
O=C(Nc1c2c(nc3ccccc13)CCCC2)c1ccccc1F	D1 antagonist -37
O=C(Nc1c2c(nn1-c1ccc(Cl)cc1)CS(=O)(=O)C2)c1ccc(Br)cc1	D1 antagonist -32
CCOC(=O)c1sc2nc(CSc3ccccc3)nc(N3CCC(C(N)=O)CC3)c2c1C	none
CN(C)c1ccc(/C=C/C(=O)c2cccc(Br)c2)cc1	D1 antagonist -75, TRHR ag 148, D1 agonist 772
Cc1ccc(S(=O)(=O)Nc2c(C(=O)O)[nH]c3ccccc23)c(C)c1	none
N=c1c2c(-c3ccccc3)c(-c3ccccc3)n(Cc3ccco3)c2ncn1Cc1ccccc1	D1 agonist 35
Cc1ccc(CC(=O)Nc2ncc([N+](=O)[O-])s2)cc1	D1 antagonist -39
O=C(COc1ccccc1[N+](=O)[O-])N1CCN(S(=O)(=O)c2ccccc2)CC1	D1 antagonist -95
Cc1nn(Cc2cccc(C(=O)NN)c2)c(C)c1Cl	none
COC(=O)c1ccccc1NS(=O)(=O)c1ccc2c(c1)oc(=O)n2C	none
COc1ccc(N2CCN(C(=O)CSc3nnc(NC(=O)C4CCC4)s3)CC2)cc1	D1 antagonist -32.0
O=c1ccc(OCCOc2ccccc2)nn1-c1ccccc1	none
CCCCC(=O)Nc1ccc(OCc2cc(=O)n3c(C)csc3n2)cc1	none
COc1ccc(-c2ccc(=O)n(CC(=O)Nc3ccc(OC)c(OC)c3)n2)cc1	D1 antagonist -40
COC(=O)COc1ccc2c(c1)O/C(=C\c1ccco1)C2=O	none
Cc1cc2c(s1)c1cnn(Cc3ccc(C#N)cc3)c(=O)c1n2C	none
CCn1c(C(=O)Nc2c(C)cccc2C)cc2sc(Cl)cc21	D1 antagonist -42.2
Cc1ccc(C(=O)N2CCC(C(=O)NCc3cccnc3)CC2)cc1	none
CCCCCC(=O)N/N=C/c1cc(Br)c(O)c(OC)c1	D1 antagonist -39
COC(=O)c1[nH]c2cccc(OC)c2c1NC(=O)CCN1CCC(C(N)=O)CC1	none
COc1ccc(-c2nc(-c3ccccc3OC)no2)cc1OC	D1 antagonist -36
Cc1nnc(NC(=O)C2CC(=O)N(c3ccc4c(c3)OCCO4)C2)s1 (stereo not given)	TRHR enhancer 35
CCOc1cc(C(=O)OCc2cc(=O)n3nc(CC)sc3n2)cc(OCC)c1OCC	none
C=CCOc1ccccc1CN1CCC(Oc2cc(C(=O)NC3CC3)ccc2OC)CC1	D1 antagonist -74
O=C(CSc1ccc(F)cc1)NC12CC3CC(CC(C3)C1)C2	none
Cn1ccsc1=NC(=O)c1ccccc1F	none
COc1cc(C=O)ccc1OCC(=O)Nc1ccc2c(c1)OCO2	none
Oc1ccccc1C(=S)N1CCN(c2cccc(Cl)c2)CC1	D1 antagonist -39
O=C(NCCCN1CCN(c2ccc(F)cc2)CC1)Nc1ccccc1Cl	D1 antagonist -67, D1 agonist 43
Cn1c(=O)n(-c2ccc3c(c2)OCO3)c2nc(-c3ccc(Cl)cc3)nc(C(N)=O)c21	none
Cn1cc(S(=O)(=O)c2ccc(Cl)cc2)c(=O)c2cc(F)c(N3CCCCCC3)cc21	TRHR enhancer 35
N=c1c2c(-c3ccccc3)c(-c3ccccc3)n(Cc3ccco3)c2ncn1CCCN1CCOCC1	none
O=C(Nc1ccc(F)cc1F)Nc1csc2ccccc12	D1 antagonist -33
OCCNc1ncnc2c1c(-c1ccccc1)c(-c1ccccc1)n2Cc1ccco1	none
Cc1ccccc1C(=O)Nc1ccnn1C1CCN(Cc2c(C)n(C)c3ccccc23)CC1	D1 antagonist -34
Fc1ccc(C2CC(c3ccco3)=NN2c2ccccc2)cc1 (stereo not given)	none
COc1ccc(N2CC(NC(=O)c3ccc4c(c3)OCO4)CC2=O)cc1 (stereo not given)	none (no result: D1 antagonist)
CCOC(=O)c1cc2c(=O)n3ccccc3nc2n(CC2CCCO2)c1=NC(=O)c1cccc(C)c1 (stereo not given)	none
CCOC(=O)c1cc(NC(=O)Nc2ccc(Br)cc2)c(C)nc1C	none
CN(C)C(=S)Nc1nc2ccccc2s1	D1 antagonist -30
Cc1ccc(Nc2nnc(-c3ccc(C)c(S(=O)(=O)N4CCN(C)CC4)c3)c3ccccc23)c(C)c1	D1 antagonist -57
O=C(O)CNC(=O)/C(=C/c1ccco1)NC(=O)/C=C/c1ccccc1	D1 antagonist -36, D1 agonist 270
Cc1ccccc1OCC(O)Cn1c(=N)n(CCN2CCOCC2)c2ccccc21 (stereo not given)	D1 antagonist -35!
Cc1cccc(NC(=O)CN2C(=O)C3(SCC(=O)N3c3ccccc3)c3ccccc32)c1 (stereo not given)	D1 antagonist -36
Cc1c(Cl)cccc1Nc1nn2c(=O)c3ccc(C(=O)N(C)Cc4ccccc4)cc3nc2s1	none
Cc1cccc(-c2nn(-c3ccccc3)cc2C(=O)N2CCN(C3CCS(=O)(=O)C3)CC2)c1 (stereo not given)	none
CC(C)c1ccc(NC(=O)C(Cc2ccccc2)NS(=O)(=O)c2ccc3c(c2)oc(=O)n3C)cc1 (stereo not given)	D1 antagonist -37
O=C(Nc1ccccc1Br)C1CCCN(S(=O)(=O)c2cccc3nsnc23)C1 (stereo not given)	none
CCCCCCCNC(=O)COc1ccc2c(c1)C(=O)CC(C)(C)O2	none
O=C(CSc1nccn1C1CCCC1)Nc1ccccc1	none
CC1CC(=O)N(c2ccc(C(C)C)cc2)C(=O)C1	D1 antagonist -32
COC(=O)c1sc(S(=O)(=O)N2CCN(c3ccc(OC)cc3)CC2)c(C(=O)OC)c1C	D1 antagonist -40.0!
